AMPAR-TARP mod – modulates AMPAR-stargazin complexes; O88602+P19491; HEK293 GluA2+stargazin, membrane potential dye (FDSS), glutamate EC50; hits were called plate by plate, in both directions; calls only at 30 µM; actives 3.5% (n = 40,000);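 active = any of four per-well response measures lying three or more SD from its plate-wide compound average, in either direction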
GIRK2 act – Activates human GIRK2-containing potassium channels | 34,000 tested, under 10 active | HEK293 GIRK2/NPY4 cells, thallium flux fluorescence | activation (% efficacy), % for hits at 37.5 µM | P48051;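 active = primary screen hit, no activity in plain HEK293 cells, and in GIRK2-only cells above 5% efficacy rising with concentration; inactive = the rest, including fluorescent compounds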;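 also: efficacy is normalized control-subtracted fluorescence 15 s after thallium addition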
Calls only. Many of the other results were omitted from the sample, so hits are more common in it than they were.

Screening Cc1ccc(OCC(=O)N2CCN(c3ccc4nncn4n3)CC2)cc1C returned AMPAR-TARP mod inactive and GIRK2 act inactive.
CSC(SC)=C1C(=O)OC(C)(C)OC1=O was read as AMPAR-TARP mod inactive and GIRK2 act inactive.
Screening COc1ccccc1CNC(=O)CCc1csc(NC(=O)c2ccc(F)cc2)n1 returned AMPAR-TARP mod inactive and GIRK2 act inactive.
Screening COC(=O)c1sccc1NC(=O)CN1CCCN(Cc2ccccc2)S1(=O)=O returned AMPAR-TARP mod inactive.
O=C1CC(c2nc3ccccc3n2CC2CCCCC2)CN1CCc1ccccc1 (stereo not given) was read as AMPAR-TARP mod active.
COc1ccc(Cl)cc1C(=O)NCC(O)(c1ccccc1)C1CC1 (stereo not given) was read as AMPAR-TARP mod active.
`COc1ccc(/C=C2\Oc3c(cc4c(c3C)OCN(Cc3ccco3)C4)C2=O)cc1OC` gave AMPAR-TARP mod active and GIRK2 act inactive.
COc1ccc(Nc2nc(N3CCCC3)c3ccccc3n2)cc1 was read as AMPAR-TARP mod active.
`c1coc(CNc2nc(N3CCOCC3)nc(N3CCOCC3)n2)c1` gave AMPAR-TARP mod inactive and GIRK2 act inactive.
Screening Cc1ccc(S(=O)(=O)NCc2ccccc2)c(C)c1N(C)S(=O)(=O)c1ccccc1 returned AMPAR-TARP mod inactive.
For Cc1ccc2nc3c(cc(C(=O)NCC(=O)OC(C)C)n3Cc3ccccc3)c(=O)n2c1 the results were AMPAR-TARP mod inactive and GIRK2 act inactive.
For Cn1c(C2CC(=O)N(CCc3ccccc3)C2)nc2ccccc21 (stereo not given) the results were AMPAR-TARP mod inactive.
`O=C(c1ccc2c(c1)OCO2)N1CCN(c2ccc(-c3ccncc3)nn2)CC1` gave AMPAR-TARP mod inactive and GIRK2 act inactive.
Screening CCCCN1CC(c2nc3ccccc3n2Cc2ccccc2)CC1=O (stereo not given) returned AMPAR-TARP mod inactive.
`O=C(NCCC1=CCCCC1)c1ccc(Cn2c(=S)[nH]c3ccc(Br)cc3c2=O)cc1` gave AMPAR-TARP mod inactive and GIRK2 act inactive.
Screening O=C(c1cc2ccccc2o1)N1CCC(CNS(=O)(=O)c2ccc3c(c2)OCCO3)CC1 returned AMPAR-TARP mod inactive and GIRK2 act inactive.
Screening Cc1cc(NC(=O)Cc2ccc([N+](=O)[O-])cc2)n(-c2nc(-c3ccccc3)cs2)n1 returned GIRK2 act inactive.
O=C(Cc1csc(NC(=O)C2CCC(=O)N2)n1)Nc1ccc(Cl)c(Cl)c1 (stereo not given) was read as AMPAR-TARP mod inactive and GIRK2 act inactive.
For O=C1CC(NC(=O)c2ccccc2Oc2ccccc2)CN1 (stereo not given) the results were AMPAR-TARP mod active.
Screening Cc1ccc(OCC(=O)Nc2ccc3c(c2)CCCN3S(=O)(=O)c2ccc(C)cc2)cc1 returned AMPAR-TARP mod inactive.
For CCCN1C(=O)NC2(CCN(C(=O)c3ccccc3C)CC2)C1=O the results were AMPAR-TARP mod inactive and GIRK2 act inactive.
For COc1ccc(N2CC(c3nc4ccccc4n3Cc3cccc(Cl)c3)CC2=O)cc1 (stereo not given) the results were AMPAR-TARP mod inactive.
`COCC(=O)Nc1cc(-c2ccco2)nn1-c1nc(C)cc(=O)[nH]1` gave AMPAR-TARP mod inactive and GIRK2 act inactive.
`CC(C)C(=O)N1CCCc2ccc(NC(=O)C(=O)NCc3cccs3)cc21` gave AMPAR-TARP mod inactive and GIRK2 act inactive.
`O=C(NCC(=O)c1cccs1)c1ccc(-c2ccccc2F)o1` gave AMPAR-TARP mod inactive.
For COc1ccc(Nc2nc(C)c([N+](=O)[O-])c(N3CCCC3)n2)c(OC)c1 the results were AMPAR-TARP mod inactive and GIRK2 act inactive.
`COc1cc([N+](=O)[O-])ccc1NC(=O)c1ccc(=O)n(Cc2ccc(Cl)cc2)c1` gave AMPAR-TARP mod inactive and GIRK2 act inactive.
Screening c1ccc(CNc2nc(N3CCOCC3)nc3ccccc23)cc1 returned AMPAR-TARP mod active.
`Nc1sc(SCC(=O)NCc2ccc(F)cc2)nc1-c1ccccc1` gave AMPAR-TARP mod active and GIRK2 act inactive.
Cc1ccc(S(=O)(=O)NCCC(=O)N2CCCCC2)c(C)c1N(C)S(C)(=O)=O was read as AMPAR-TARP mod inactive.
For CCc1c(C#N)c(SCC(=O)NCc2ccc3c(c2)OCO3)nc2c1C(=O)CC(C)(C)C2 the results were AMPAR-TARP mod active and GIRK2 act inactive.
O=C(NCCc1ccccc1)NCC(O)c1ccsc1 (stereo not given) was read as AMPAR-TARP mod inactive and GIRK2 act inactive.
`CSc1cccc2sc(NC(=O)c3c(C)cnn3C)nc12` gave GIRK2 act inactive.
For COc1ccc(S(=O)(=O)N2CCCc3cc(NS(=O)(=O)c4cccc(C)c4)ccc32)cc1 the results were AMPAR-TARP mod active.
Screening COCC(C)(O)CNC(=O)c1c(F)cccc1F (stereo not given) returned AMPAR-TARP mod active and GIRK2 act inactive.
COCC(C)(O)CNC(=O)c1ccccc1C(F)(F)F (stereo not given) was read as AMPAR-TARP mod inactive and GIRK2 act inactive.
CC(=O)CC1(O)C(=O)N(CCCOc2ccccc2C)c2ccccc21 (stereo not given) was read as AMPAR-TARP mod inactive and GIRK2 act inactive.
COc1cn(-c2ccc(F)cc2)nc1C(=O)NCCCn1ccnc1 was read as AMPAR-TARP mod active and GIRK2 act inactive.
Screening CCN1CCN(C(=O)c2cc3c(=O)n4cccc(C)c4nc3n2Cc2ccccc2)CC1 returned AMPAR-TARP mod inactive.
CCCOc1ccc(S(=O)(=O)Nc2ccc3c(c2)NC(=O)C(C)(C)CO3)cc1 was read as AMPAR-TARP mod active.
`CCS(=O)(=O)c1ccc(CC(=O)Nc2sc3c(c2C(N)=O)CCN(C(C)=O)C3)cc1` gave AMPAR-TARP mod inactive.
`COc1cccc(CNC(=O)C(=O)Nc2ccc3c(c2)N(C(=O)C(C)C)CCC3)c1` gave AMPAR-TARP mod active and GIRK2 act inactive.
COc1ccc(N2CC(C)Cn3c2nc2c3c(=O)n(CC(=O)O)c(=O)n2C)cc1 (stereo not given) was read as AMPAR-TARP mod inactive.
For NC(=O)c1ccsc1NC(=O)C1CCCCC1 the results were AMPAR-TARP mod inactive and GIRK2 act inactive.
COc1cc([N+](=O)[O-])cc2cc(C(=O)N3CCN(c4cccc(C(F)(F)F)c4)CC3)c(=O)oc12 was read as AMPAR-TARP mod active and GIRK2 act inactive.
CN(C)c1ccc(/C=C2\SC(=S)N(c3ccc(O)cc3)C2=O)cc1 was read as AMPAR-TARP mod active.
Screening Cc1ccccc1NC(=O)Nc1ccc(CC(=O)N2CCCC2)cc1 returned AMPAR-TARP mod inactive and GIRK2 act inactive.
For O=C(Cc1c[nH]c2ccccc12)N1CCN(c2cc(-c3cccnc3)[nH]n2)CC1 the results were GIRK2 act inactive.
O=S(=O)(Nc1ccc2c(c1)N(S(=O)(=O)c1ccccc1)CCC2)c1ccc(F)cc1 was read as AMPAR-TARP mod inactive.
`Cc1nnc(SCCn2c(N3CCOCC3)nc3c2c(=O)n(C)c(=O)n3C)s1` gave AMPAR-TARP mod active.
`CC(C)OC(=O)C1(C(=O)OC(C)C)CC2(COC(c3ccccc3)OC2)C1` gave AMPAR-TARP mod active and GIRK2 act inactive.
For COc1ccc(S(=O)(=O)CCC(=O)Nc2nc3c(C)ccc(C)c3s2)cc1 the results were AMPAR-TARP mod inactive and GIRK2 act inactive.
`COCC(C)(O)CNC(=O)c1ccc(Cl)cc1` (stereo not given) gave AMPAR-TARP mod active and GIRK2 act inactive.

Screening results from PubChem.
